Holding throughout (design): species or system human, MV4-11 + K-562 + COLO205 + SK-N-BE2 + OVCAR-8
One test relates to ACVR1B. The note with it: read-out: apparent Kd, compound concentrations: 100 nM and 1000 nM (sheet 'Samples'), n = 1.
Another test deals with ACVR1. The note with it: read-out: apparent Kd; compound concentrations: 100 nM and 1000 nM (sheet 'Samples'), CATDS: 4.9335047128928999E-2; n = 1.
The next test relates to CSNK1A1. The note with it: read-out: apparent Kd, compound concentrations: 100 nM and 1000 nM (sheet 'Samples'), n = 1.
A further test deals with CSNK1D. Conditions: read-out: apparent Kd, compound concentrations: 100 nM and 1000 nM (sheet 'Samples'), n = 1.
For a further test, the system named is CSNK1E. Conditions: read-out: apparent Kd, compound concentrations: 100 nM and 1000 nM (sheet 'Samples'), n = 1.
The subject of another test is DDR1. The note with it: read-out: apparent Kd, compound concentrations: 100 nM and 1000 nM (sheet 'Samples'), n = 1.
The subject of another test is DDR2. Conditions: read-out: apparent Kd; compound concentrations: 100 nM and 1000 nM (sheet 'Samples'), CATDS: 3.7607039392505398E-2; n = 1.
Another test relates to GAK. The note with it: read-out: apparent Kd; compound concentrations: 100 nM and 1000 nM (sheet 'Samples'), CATDS: 4.4963876201462499E-2; n = 1.
A further test has as its system MAPK10. The note with it: read-out: apparent Kd; compound concentrations: 100 nM and 1000 nM (sheet 'Samples'), CATDS: 4.8287227118758103E-2; n = 1.
In another test the test system is MAPK11. Conditions: read-out: apparent Kd; compound concentrations: 100 nM and 1000 nM (sheet 'Samples'), CATDS: 4.7431075480448899E-2; n = 1.
The test system of another test is MAPK14. The note with it: read-out: apparent Kd, compound concentrations: 100 nM and 1000 nM (sheet 'Samples'), n = 1.
A further test concerns MAPK9. Conditions: read-out: apparent Kd; compound concentrations: 100 nM and 1000 nM (sheet 'Samples'), CATDS: 6.4628535375358898E-2; n = 1.
The subject of the next test is MAPKAPK2. Conditions: read-out: apparent Kd; compound concentrations: 100 nM and 1000 nM (sheet 'Samples'), CATDS: 0.150637698751246; n = 1.
In the next test the test system is PRKD2. The note with it: read-out: apparent Kd, compound concentrations: 100 nM and 1000 nM (sheet 'Samples'), n = 1.
The subject of the next test is RIPK2. Conditions: read-out: apparent Kd, compound concentrations: 100 nM and 1000 nM (sheet 'Samples'), n = 1.
The subject of the next test is TGFBR1. The note with it: read-out: apparent Kd, compound concentrations: 100 nM and 1000 nM (sheet 'Samples'), n = 1.
The test system of another test is ATM. The note with it: read-out: apparent Kd; compound concentrations: 100 nM and 1000 nM (sheet 'Samples'), CATDS: 0.55136512573741903; n = 1.
The next test deals with PIP4K2C. Conditions: read-out: apparent Kd; compound concentrations: 100 nM and 1000 nM (sheet 'Samples'), CATDS: 0.19748549423912701; n = 1.
The subject of a further test is PRKAG2. Conditions: read-out: apparent Kd; compound concentrations: 100 nM and 1000 nM (sheet 'Samples'), CATDS: 0.19909509316552701; n = 1.
The next test has as its system BRAF. The note with it: read-out: apparent Kd; compound concentrations: 100 nM and 1000 nM (sheet 'Samples'), CATDS: 0.43506507859715299; n = 1.
In a further test the test system is CDC42BPG. The note with it: read-out: apparent Kd; compound concentrations: 100 nM and 1000 nM (sheet 'Samples'), CATDS: 0.27820560825635698; n = 1.
In a further test the test system is CAMK4. The note with it: read-out: apparent Kd; compound concentrations: 100 nM and 1000 nM (sheet 'Samples'), CATDS: 0.20736458349595299; n = 1.
In the next test the test system is COX5A. The note with it: read-out: apparent Kd; compound concentrations: 100 nM and 1000 nM (sheet 'Samples'), CATDS: 0.27607589651393999; n = 1.
A further test relates to ACVR2B. Conditions: read-out: apparent Kd; compound concentrations: 100 nM and 1000 nM (sheet 'Samples'), CATDS: 9.05518688532823E-2; n = 1.
In the next test the test system is OPA1. Conditions: read-out: apparent Kd; compound concentrations: 100 nM and 1000 nM (sheet 'Samples'), CATDS: 7.7038231613769201E-2; n = 1.
In another test the test system is PRKD3. The note with it: read-out: apparent Kd, compound concentrations: 100 nM and 1000 nM (sheet 'Samples'), n = 1.
The subject of the next test is TGFBR2. Conditions: read-out: apparent Kd, compound concentrations: 100 nM and 1000 nM (sheet 'Samples'), n = 1.
Another test has as its system NQO1. The note with it: read-out: apparent Kd; compound concentrations: 100 nM and 1000 nM (sheet 'Samples'), CATDS: 9.3669265888158104E-2; n = 1.

Like-named read-outs stand apart in the source and are kept apart here.

In the case of `CN1CCN(CCCNc2nccc(-c3c(-c4ccc(F)cc4)nn4cc(C(N)=O)ccc34)n2)CC1` [GW622475X], the potency estimated from few doses in the test on ACVR1B (CATDS: 0.21340745676279499) was 16.5 nM; in the test on ACVR1, 488 nM; with CSNK1A1 (CATDS: 5.98915782601789E-2), 252 nM; in the test with CSNK1D (CATDS: 0.221506901273927) it was 15.6 nM; in the test with CSNK1E (CATDS: 9.6112931202447002E-2), 72.3 nM; in the test with DDR1 (CATDS: 4.72879881828875E-2), 576 nM. Further, the potency estimated from few doses with DDR2 is 1900 nM; in the test with GAK, 712 nM; with MAPK10, 530 nM; in the test on MAPK11, 569 nM; in the test with MAPK14 (CATDS: 0.132847798162957), 36.9 nM; with MAPK9, 200 nM. For the same molecule, the potency estimated from few doses was 29.3 nM in the test on MAPKAPK2, 2180 nM with PRKD2 (CATDS: 3.69212062314868E-2), 363 nM with RIPK2 (CATDS: 5.3537616523073803E-2) and 107 nM with TGFBR1 (CATDS: 8.1591289102362505E-2).

As for `NC(=O)c1cc(-c2ccncc2)cc(-c2ccccc2)c1N` [GSK625137A], the potency estimated from few doses in the test with ACVR1B (CATDS: 0.24390652724185299) is 1010 nM; in the test with ATM, 223 nM; in the test on PIP4K2C, 1780 nM; in the test on PRKAG2, 1730 nM.

Consider `CN(C)CCCNc1nccc(-c2c(-c3ccc(F)cc3)nn3cc(C(F)(F)F)ccc23)n1.CS(=O)(=O)O` [GW618013A], for which the potency estimated from few doses in the test with ACVR1B (CATDS: 0.30191803443786602) is 849 nM; in the test with CSNK1D (CATDS: 0.30648491159914698), 827 nM; in the test with CSNK1E (CATDS: 0.19201098088976601), 2340 nM; with MAPK14 (CATDS: 0.23713518302070899), 1370 nM.

Regarding `CN(C)CCOc1ccc(-c2cc(-c3ccc4c(c3)CCC4=NO)c(-c3ccncc3)o2)cc1.Cl` [SB-682330-A], the results for the potency estimated from few doses in the test on ACVR1B (CATDS: 0.32185082744978499), in the test with BRAF and with CDC42BPG were 1130 nM, 644 nM and 1600 nM, respectively.

As to `COc1ccc2cc(-c3c(-c4ccncc4)nc(-c4ccc(S(C)=O)cc4)n3C)ccc2c1` (stereo not shown) [SB-437013], the potency estimated from few doses in the test on ACVR1B (CATDS: 0.34398750715430798) was 810 nM; in the test on CAMK4, 2240 nM; in the test on COX5A, 1190 nM; in the test on DDR1 (CATDS: 0.21513236479032799) it was 2040 nM.

As to `Nc1nccc(-c2c(-c3ccc(F)cc3)nn3cc(C(F)(F)F)ccc23)n1` [GW568326X], the potency estimated from few doses in the test on ACVR1B (CATDS: 0.37925228743827699) is 526 nM; with CSNK1D (CATDS: 0.232202944333886), 1310 nM; in the test on MAPK14 (CATDS: 0.251383978494441), 1100 nM; in the test with TGFBR1 (CATDS: 0.196901676551059), 2000 nM.

`Cc1ccnc2ccc(-c3sc(N)nc3-c3ccccn3)nc12` [GW777257X]: the potency estimated from few doses is 5.66 nM with ACVR1B (CATDS: 0.44095653710551203); 854 nM in the test with ACVR2B; 1730 nM in the test with CSNK1A1 (CATDS: 7.5324168753573395E-2); 1570 nM in the test on OPA1; 384 nM in the test with PRKD2 (CATDS: 0.11729729568005599); 377 nM in the test on PRKD3 (CATDS: 0.118060499220425). Besides, the potency estimated from few doses was 776 nM in the test on RIPK2 (CATDS: 9.3212886773084105E-2), 4.12 nM in the test on TGFBR1 (CATDS: 0.51991943788690098) and 1070 nM in the test on TGFBR2 (CATDS: 8.4852154522950404E-2).

With `Nc1nc(-c2ccccn2)c(-c2ccc3ncccc3n2)s1` [GW693481X], the potency estimated from few doses in the test on ACVR1B (CATDS: 0.44423819438106199) is 18.9 nM; in the test with CSNK1D (CATDS: 0.10134290714946401), 1410 nM; with NQO1 it was 1850 nM; in the test with PRKD2 (CATDS: 9.0452620049035204E-2) it was 2110 nM; with PRKD3 (CATDS: 9.3266966311560201E-2) it was 1880 nM; with RIPK2 (CATDS: 0.125372096454309), 727 nM. Also, the potency estimated from few doses is 16 nM with TGFBR1 (CATDS: 0.486387422395817) and 1200 nM in the test with TGFBR2 (CATDS: 0.106428788110752).

The values above are taken from PMC11062922 (Nature Chemical Biology, 2023).
